Test results published in PubChem BioAssay AID651597 (National Center for Advancing Translational Sciences (NCATS), 2012).
The campaign covered roughly 1,100 compounds. About 390 (35%) were called active. Another 30% or so got no clear call; they are omitted. Some of the results follow. A number with no mark means an inactive call. Calls come from the whole dose curve; as a rule, active = well fitted inhibition curve with a large enough effect; inconclusive = small, poorly fitted or top-dose-only effect; inactive = flat fitted curve, though single readings scatter.

molecular target: Luciferin 4-monooxygenase (Photinus pyralis) (UniProt P08659); experiment: qHTS of Nrf2 Activators: Hit Validation in Secondary FLuc Assay; details: firefly luciferase inhibition counter-screen, luminescence; series mostly up to 57.5 µM; activity, negative = inhibition: at the top concentration; note: nearly all actives have a fitted effect of over 65% in size
Summary of the method: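 Counter-screen on purified firefly luciferase with ATP and D-luciferin at Km concentrations; compounds flagged if they inhibit the enzyme, indicating possible reporter stabilization rather than ARE activation.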
% is set by controls: 0 for no effect and ±100 for the full control effect; potency is the fitted concentration of half-maximal effect.

| Compound | activity, negative = inhibition [%] | Potency |
| --- | --- | --- |
| Fc1cccc(Nc2cc(-n3cccn3)ncn2)c1 |  | 10.7 µM (active) |
| O=C1NC(=Nc2ccccc2)S/C1=C\C=C\c1ccco1 |  | 6.01 µM (active) |
| O=c1cc(-c2cccc(Br)c2)oc2cccc(O)c12 | -4.58 |  |
| O=C1C(Cl)=C(N2CCN(c3ccccc3[N+](=O)[O-])CC2)C(=O)c2ccccc21 |  | 1.2 µM (active) |
| Nc1ccccc1C=C1Cc2ccccc2C1=O |  | 0.426 µM (active) |
| O=[N+]([O-])c1ccccc1C=NNc1ccccc1 |  | 2.69 µM (active) |
| CS(=O)(=O)c1nc(S(=O)(=O)c2ccc(Cl)cc2)c(N2CCC3(CC2)OCCO3)s1 | -1.6 |  |
| COc1cccc(-c2nc3n(n2)CCc2ccccc2-3)c1 |  | 0.953 µM (active) |
| COC(=O)c1sccc1NC(=O)c1ccc(OC)c(OC)c1 | 1.53 |  |
| Oc1ccc2ccccc2c1N=Nc1ccccn1 |  | 10.7 µM (active) |
| CSc1ccc(-c2cc(=O)c3ccccc3o2)cc1 |  | 1.2 µM (active) |
| Oc1ccc(CNc2ccccc2O)cc1 |  | 12 µM (active) |
| Oc1ccc2ccccc2c1/C=C/c1ccc2c(Br)cc(Br)c(O)c2n1 |  | 10.7 µM (active) |
| O=C(/C=C/c1ccco1)Nc1cccnc1Cl |  | 6.01 µM (active) |
| O=C(c1ccco1)c1cn(CC(=O)N2CCCc3ccccc32)c2ccccc12 | -29.5 |  |
| COc1ccc(OC)c2sc(NC(=O)CCS(=O)(=O)c3ccccc3)nc12 | -25.5 |  |
| O=C(N/N=C\c1ccco1)Nc1cccc(Cl)c1 |  | 8.49 µM (active) |
| O=C1C2C(C(=O)N1/N=C/c1ccc([N+](=O)[O-])o1)C1C=CC2C12CC2 (configuration not stated) | -17.2 |  |
| CS(=O)(=O)c1nc(S(=O)(=O)c2ccc(Cl)cc2)c(N2CCOCC2)s1 | 0.161 |  |
| O=[N+]([O-])c1ccc(/C=N/Nc2ccc3ccccc3c2)o1 |  | 1.69 µM (active) |
| CN(C)c1oc(/C=C/c2ccccc2)nc1C#N |  | 8.49 µM (active) |
| O=C(Nc1ncnc2sc3c(c12)CCC3)c1ccco1 | 0.673 |  |
| CCOC(=O)N1CCc2c(sc3c2C(=O)NC(c2ccccc2)N3)C1 (configuration not stated) |  | 6.75 µM (active) |
| Nc1ccccc1N1C(=O)c2cccc3cccc(c23)C1=O | -18.6 |  |

| Compound | activity, negative = inhibition [%] | Potency |
| --- | --- | --- |
| CC(=NNc1ccc2ccccc2n1)c1ccccc1O |  | 0.0169 µM (active) |
| COc1ccccc1NC(=O)CSc1ccc(-c2ccco2)nn1 |  | 15.1 µM (active) |
| Cc1ccc(/C=C/C(=O)OCC(=O)Nc2cccnc2Cl)o1 | -0.884 |  |
| C(=Cc1cnnc2ccccc12)c1ccccc1 |  | 3.38 µM (active) |
| O=C(NCc1ccco1)c1n[nH]c(=O)c2ccccc12 | 7.6 |  |
| COc1ccc(OC)c(C(=O)Nc2c(O)ccc3ccccc23)c1 |  | 15.1 µM (active) |
| O=C(CSc1nnc2c(n1)[nH]c1ccccc12)NCc1ccco1 |  | 19 µM (active) |
| COC(=O)c1scc(C)c1NC(=O)c1ccc(Cl)cc1 | 5.2 |  |
| c1ccc(N2CC3COc4ccccc4C3=N2)cc1 (configuration not stated) |  | 4.26 µM (active) |
| O=C(Nc1nc(-c2ccncc2)cs1)c1ccco1 |  | 12 µM (active) |
| COC(=O)c1cc2nc(-c3ccccc3)cc(C(F)(F)F)n2n1 | 0.282 |  |
| C/C(=N\NC(=S)Nc1cccc(C)c1)c1ccco1 |  | 7.57 µM (active) |
| CCN(C(=O)Cn1nnc2sc(-c3ccccc3)cc2c1=O)c1cccc(C)c1 |  | 12 µM (active) |
| Cc1ccc(S(=O)(=O)c2nc(S(C)(=O)=O)sc2N2CCC(O)CC2)cc1 | -0.609 |  |
| N/C(=N\OC(=O)c1cc(Cl)ccc1Cl)c1cccnc1 |  | 4.78 µM (active) |
| COc1ccccc1C(=O)O/N=C(\N)c1ccc(Cl)cc1 |  | 3.38 µM (active) |
| Cn1c(NC(=O)/C=C/c2ccccc2)cc(=O)n(C)c1=O |  | 8.49 µM (active) |
| COc1cc2c(cc1Cl)/C(=C\CCN(C)C)c1ccccc1S2 | -23.3 |  |
| CC1CCc2c(cc(-c3ccccc3)n2-c2ccc(C(=O)NC(C)C)cc2)C1 (configuration not stated) | -5.3 |  |
| CCOc1cc2c(c3c1C(c1ccccc1)N(S(=O)(=O)c1ccc(C)cc1)C3)C(=O)C=CC2=O (configuration not stated) |  | 0.601 µM (active) |
| O=C(NCCc1c[nH]c2ccccc12)c1ccc([N+](=O)[O-])o1 | -26.1 |  |
| c1ccc2nc3c(ccc4ccccc43)cc2c1 |  | 1.35 µM (active) |
| Cc1sc2ncnc(SCc3ccco3)c2c1C | -5.64 |  |
| COc1ccccc1NC(=O)/C(C#N)=C/C=C/c1ccco1 | -4.16 |  |

| Compound | activity, negative = inhibition [%] | Potency |
| --- | --- | --- |
| O=C1c2cccc3cccc(c23)C(=O)N1CCCN(C(=O)c1cccs1)c1cccc(F)c1 | 5.37 |  |
| O=c1cc(-c2ccco2)nc(SCc2cccc(Cl)c2)[nH]1 | -23.2 |  |
| COC(=O)c1ccccc1NC(=O)COCc1cc(-c2cccs2)on1 | -17.5 |  |
| C/C(=N\NC(=O)COc1ccccc1[N+](=O)[O-])c1cccs1 |  | 9.53 µM (active) |
| Cc1ccc(S(=O)(=O)/N=C(/NNC(=O)c2cccc(Cl)c2)c2ccccc2)cc1 |  | 5.36 µM (active) |
| C/C(=N\Nc1ccccn1)c1ccc(Br)s1 |  | 12 µM (active) |
| O=C(/C=C/c1ccco1)NCC(=O)N/N=C/c1ccc(Cl)cc1 | -29.4 |  |
| COc1ccc(NC(=O)CSc2ccc(-c3ccco3)nn2)cc1OC |  | 15.1 µM (active) |
| COc1ccc(O)c(-c2cc(-c3ccccc3Cl)[nH]n2)c1 |  | 6.01 µM (active) |
| O=C(Nc1ccc(F)cc1)c1cc2ccccc2o1 |  | 0.953 µM (active) |
| COc1ccc(Nc2nc(C)nc3sc4c(c23)CCC4)cc1O | -21.5 |  |
| O=C(CN1CCN(Cc2ccccc2Cl)CC1)N/N=C/C=C/c1ccco1 | 0.724 |  |
| O=C(Oc1cccc(-c2cnc3ccccc3n2)c1)c1ccco1 |  | 10.7 µM (active) |
| Cc1cccc(C)c1OCC(=O)N/N=C/C=C/c1ccco1 | -26.1 |  |
| CCn1c(=O)oc2cc(NC(=O)CCl)ccc21 | 1.74 |  |
| O=C(COC(=O)/C=C/c1ccco1)Nc1ccc(F)cc1Cl | -5.05 |  |
| COc1ccc(O)c(-c2cc(-c3ccc(F)cc3)n[nH]2)c1 |  | 4.78 µM (active) |
| Cc1ccc(N=C/C(C(=O)C(F)(F)F)=C(\O)c2ccco2)cc1Cl |  | 3.01 µM (active) |
| CCOc1ccccc1NC(=O)C1COc2ccccc2O1 (configuration not stated) | -24 |  |
| CCC1C/C(=C/c2cccs2)C(=O)/C(=C/c2cccs2)C1 (configuration not stated) | -23.6 |  |
| O=C1c2cccc3cccc(c23)C(=O)N1Cc1ccco1 | -1.75 |  |
| Cc1ccc([N+](=O)[O-])cc1NC(=S)NC(=O)c1ccco1 | 1.78 |  |
| S=c1[nH]nc(COc2ccccc2)n1/N=C/C(Cl)=C/c1ccccc1 |  | 19 µM (active) |
| Cc1ccc(/C=C/C(=O)Nc2ccc([N+](=O)[O-])c(NC(=O)/C=C/c3ccc(C)o3)c2)o1 |  | 1.2 µM (active) |
